# SKKanGAS inh: SKKanGAS growth inhibition. inhibition, % at 7.5 µM. S. pyogenes SKKanGAS, kanamycin growth, BacTiter-Glo, 6 h. AID 1662. 300,000 compounds, 1.3% hits;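 active means mean replicate score, as percent of positive control median, at least 50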;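 further: strain carries kanamycin resistance gene driven by streptokinase promoter and grows in 40 µg/ml kanamycin; loss of luminescence reflects streptokinase promoter inhibition or plain growth inhibition; 0% = median of DMSO wells and 100% = positive control at its reference dose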
# tim10-1 inh: growth inhibitors of tim10-1 mutant yeast. S. cerevisiae tim10-1 ts strain growth, BacTiter-Glo, 24 h. inhibition, % at 20 µM. 330,000 compounds, 2.2% hits;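 active means inhibition of at least 40%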;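 further: mutant grown at 25 °C; 0% = DMSO wells with yeast and 100% = wells holding no yeast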
# PfHsp90 set2: reduces growth (ATP signal) of yeast expressing P. falciparum Hsp90. S. cerevisiae expressing PfHsp90, BacTiter-Glo ATP, 48 h; yeast lacking PDR1 and PDR3 efflux regulators. 310,000 compounds, 0.32% hits. AID 504621. inhibition, % at 9.4 µM;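 active means every replicate shows inhibition above about 80%, whatever the replicate mean, limit read from the data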;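 further: 0% = DMSO neutral controls and 100% = 20 µM radicicol positive controls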
# tim23-1 inh: growth inhibitors of tim23-1 mutant yeast. S. cerevisiae tim23-1 growth, BacTiter-Glo luminescence, 24 h. inhibition, % at 20 µM. 330,000 compounds, 1.3% hits. AID 463212;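 active means growth inhibition of the mutant yeast at or above 50%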;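 further: temperature-sensitive mutant grown at 25 °C; plate controls were DMSO-treated mutant yeast for no effect and medium wells lacking yeast for full effect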
# TIM10 inh: inhibits growth of TIM10 yeast strain. S. cerevisiae TIM10 strain growth, BacTiter-Glo luminescence, 24 h. inhibition, % at 10 µM. 330,000 compounds, 1.4% hits. AID 463195;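 active means inhibition of 40% or more at the single tested concentration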;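 further: wild-type TIM10 isogenic control strain grown at permissive 25 °C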
# NLRP3 yeast inh: inhibitors of NALP3 inflammasome in yeast | AID 2825 | Yeast reconstituted NLRP3/ASC/caspase-1, beta-gal luminescence, 24 h | inhibition, % at 10 µM | 330,000 compounds, 0.39% hits;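 active means inhibition of 50% or more; inactive means inhibition below 50%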;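 further: plate controls were induced DMSO wells for no effect and uninduced yeast grown without galactose for full effect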
# tim10-1 conf: confirmation of tim10-1 mutant yeast growth inhibitors; shares compounds with tim10-1 inh; S. cerevisiae tim10-1 ts strain growth, BacTiter-Glo, 24 h; inhibition, % at 20 µM; 7,400 compounds, 56% hits;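 active means inhibition of yeast growth at or above a set limit in either of two repeat tests at 20 µM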;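 further: tim10-1 mutant grown at permissive 25 °C to find synthetic lethal compounds; 0% = DMSO yeast wells and 100% = medium wells without yeast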
# tim10 confirm: TIM10 yeast growth inhibition, confirmed; inhibition, % at 10 µM; S. cerevisiae tim10 strain growth, BacTiter-Glo luminescence, 24 h; shares compounds with TIM10 inh; AID 463215; 4,600 compounds, 63% hits;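 active means inhibition of yeast growth at or above a set limit in either of two replicates at 10 µM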;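 further: this counterscreen used the strain with wild-type TIM10; 0% = yeast with DMSO and 100% = medium wells lacking yeast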
# An asterisk follows results filed as active; . = no result shown. An excerpt weighted towards active compounds, which were near 4.5% of everything screened.
SMILES,SKKanGAS inh,tim10-1 inh,PfHsp90 set2,tim23-1 inh,TIM10 inh,NLRP3 yeast inh,tim10-1 conf,tim10 confirm
Cc1cccc(N2CCN(C(=O)c3ccc(N4CCCC4=O)cc3)CC2)c1C,-7,45*,8,5,42*,3,31*,16
CCCc1cc(NCC2CCCO2)n2c(nc3ccccc32)c1C#N (centres undefined),13,41*,33,45,41*,7,37*,25
FC(F)(F)c1cccc(NC(=S)NCC2COc3ccccc3O2)c1 (centres undefined),2,66*,5,49,48*,1,56*,57*
O=C(N/N=C/c1ccccc1)NC1CCCCC1,-5,19,8,24,7,13,.,.
CCOC(=O)C1CCCN(C(=O)c2ccc(CS(=O)(=O)c3ccc(C)cc3)o2)C1 (centres undefined),-3,13,27,6,6,5,.,.
Nc1nnnn1/N=C/C(Br)=C/c1ccccc1,0,46*,-5,37,55*,30,48*,53*
O=C(C1CC1)N1CCc2cc(S(=O)(=O)NCCC3=CCCCC3)ccc21,5,50*,-11,31,41*,23,34*,0
O=S(=O)(CCSc1nc2ccccc2o1)c1nc2ccccc2s1,2,19,-54,49,-1,43,.,.
CCc1ccc(NC2=CC(=O)CC(c3ccco3)C2)cc1 (centres undefined),-7,42*,8,37,41*,-4,26,16
CN1C(=O)C(O)(CC(=O)c2cccc(-n3cccc3)c2)c2ccccc21 (centres undefined),4,51*,14,30,46*,-6,38*,29
O=C(Oc1cccnc1)c1ccccc1[N+](=O)[O-],-17,52*,-1,32,50*,-14,33*,33*
CN(C)c1ccc(C(O)c2cc3ccccc3s2)cc1 (centres undefined),.,.,4,.,.,.,.,.
Cc1ccc(C2Oc3ccccc3C3=C2C(c2cccs2)n2ncnc2N3)cc1 (centres undefined),100*,42*,-28,48,45*,9,26,16
O=C(/C=C/c1ccco1)Nc1ccccc1N1CCCCC1,-4,61*,.,41,54*,-4,58*,50*
C=CCn1c(O)c(N=NC(=S)Nc2ccccc2F)c2ccccc21,101*,47*,-125,14,46*,12,44*,29
CCC(c1nnc(SCC(=O)Nc2nnc(-c3ccccc3)o2)o1)N(C)C (centres undefined),0,-3,-17,5,-7,16,.,.
Oc1cc(NCc2cccnc2)ccc1-c1nc2ccccc2o1,16,47*,.,27,55*,34,27,39*
CCOC(=O)N1CCN(C(=O)c2sc3nc(-c4ccc(F)cc4)cn3c2C)CC1,-3,56*,-16,21,43*,15,38*,40*
COc1ccc(CCC(=O)Nc2cccc(S(=O)(=O)N3CCOCC3)c2)cc1OC,.,-6,1,-8,2,-7,.,.
O=C(NC(=S)Nc1ccc(N2CCOCC2)c(Cl)c1)c1sc2ccccc2c1Cl,4,5,-4,1,7,-7,.,.
O=C(N/N=C/c1coc2ccccc2c1=O)c1ccccc1,0,1,9,22,19,1,.,.
S=c1[nH]nc(C2CCCCC2)n1/N=C/c1cccs1,0,43*,-11,38,41*,24,11,40*
Cc1ccc(O)c(-c2cc(-c3cccc(F)c3)n[nH]2)c1,30,53*,100*,36,43*,14,34*,21
CN(Cc1nccs1)C(=O)C1CCC(=O)N(CCCc2ccccc2)C1 (centres undefined),3,23,-1,16,15,-4,.,.
